YB-1 expression = YB-1 expression inhibition; U2OS, qRT-PCR YB-1 vs CDIP delta delta Cp, 16 h; stronger effect = higher value; zero = DMSO, each unit about twofold; delta delta Cp (YB-1 minus CDIP) (concentration not given with the values); actives 0.37% (n = 30,000); AID 434959;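 active = delta delta Cp rounded down to an integer at or above 3, about 3 SD of DMSO wells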;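 note: higher means less YB-1 transcript or more CDIP transcript relative to DMSO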
U2OS ROS induce = raises reactive oxygen species in U2OS cancer cells; actives 2% (n = 46,000); U2OS ROS induction, H2DCF-DA fluorescence; AID 624156; ROS induction (% of piperlongumine), % at 10 µM; in the data active = ROS induction above about 79%, passing the limit was not always enough;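 note: 0% = DMSO vehicle median and 100% = reference compound median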
* = called active by the depositor. Hits are enriched below; roughly 2.1% of the tested compounds scored in any of these assays.

CCCOC(=O)c1ccc(NC(=O)c2ccc(C)c(Br)c2)cc1 was read as U2OS ROS induce 6.1.
Screening C[C@H](CO)N1C[C@H](C)[C@@H](CN(C)Cc2ccc(-c3ccccc3)cc2)Oc2c(NC(=O)c3ccncc3)cccc2C1=O returned YB-1 expression 0.0637 and U2OS ROS induce 149.1*.
For Cc1oc2c(c1C(=O)NCCCn1ccnc1)C(=O)c1ccccc1C2=O the results were YB-1 expression 0.225 and U2OS ROS induce 53.2.
`O=C(NCc1ccccc1)N1CCSc2ccccc21` gave U2OS ROS induce -5.3.
For CCOC(=O)c1cnc2c(-c3ccccc3)cnn2c1C the results were U2OS ROS induce 45.2.
CN(C)/C=N/c1nnc(SCC(=O)Nc2cc(Cl)cc(Cl)c2)s1 was read as U2OS ROS induce -6.9.
Screening Cc1cc(C(=O)Nc2cccc3c2O[C@H](CN(C)Cc2ccc(Oc4ccccc4)cc2)[C@@H](C)CN([C@H](C)CO)C3=O)n(C)n1 returned YB-1 expression 0.0574 and U2OS ROS induce 171.6*.
COc1cccc(-c2cnc3c(c2)C(=O)N([C@H](C)CO)C[C@H](C)[C@H](CN(C)C(=O)Nc2ccc(F)cc2)O3)c1 was read as YB-1 expression -0.354 and U2OS ROS induce 28.9.
For O=C(OCCCN1C(=O)c2ccccc2C1=O)c1ccc(Cl)cc1Cl the results were U2OS ROS induce -8.8.
For COc1ccc(NS(=O)(=O)c2cc(Br)cnc2N)cc1 the results were U2OS ROS induce -10.3.
COc1cc(CO)ccc1OCC(=O)Nc1ccccc1F was read as U2OS ROS induce -2.4.
`CC1Oc2c3c(c4c(-c5ccccc5)cc(=O)oc4c2C(=O)C1C)OC(C)(C)C=C3` (stereo unspecified) gave YB-1 expression -0.683 and U2OS ROS induce 114.0*.
For COc1ccc([Si](C)(C)[C@@H]2[C@@H](CCO)O[C@]3(C(=O)N(Cc4ccc(N5CCOC5=O)cc4)c4ccccc43)[C@H]2C)cc1 the results were YB-1 expression -0.0506 and U2OS ROS induce 239.6*.
For O=C(CS(=O)(=O)c1ccc(C(F)(F)F)cc1Cl)Nc1ccc(F)cc1 the results were U2OS ROS induce 17.1.
For COC(=O)C1=C2C(=O)c3c(O)cc(CO)cc3OC2C(O)C=C1 (stereo unspecified) the results were YB-1 expression -0.14 and U2OS ROS induce 146.1*.
For COc1cc2c(cc1OC)CN(C(=O)[C@H]1[C@@H]3C(=O)O[C@@H](c4ccccc4)[C@@H](c4ccccc4)N3[C@@H](c3ccc(OCCO)cc3)[C@]13C(=O)Nc1ccc(C#CC4=CCCCC4)cc13)CC2 the results were YB-1 expression -0.498 and U2OS ROS induce 61.0.
Screening Cc1ccccc1NC(=O)COc1ccc(C)c([N+](=O)[O-])c1 returned U2OS ROS induce 113.7*.
For CN1C(=O)/C(=C/c2ccc(Cl)cc2)N(C)C1=S the results were U2OS ROS induce 21.3.
`O=C1c2ccccc2C(=O)c2c1oc(-c1ccccc1)c2C(=O)c1ccccc1` gave U2OS ROS induce 1.2.
Screening CC(C)(C)C(=O)CSc1ncnc2sc3c(c12)CCCC3 returned U2OS ROS induce 30.0.
O=S(=O)(Nc1ccccc1Oc1ccccc1)c1ccc(-c2ccon2)s1 was read as U2OS ROS induce -10.0.
`O=C(CN1C(=O)c2ccccc2C1=O)N(Cc1ccccc1)Cc1ccccc1` gave U2OS ROS induce 13.1.
Cc1ccc(N2C(=O)CC(Cc3ccccc3)C2=O)cc1 (stereo unspecified) was read as U2OS ROS induce 2.3.
Screening COc1ccc(CN(C)C[C@@H]2OCCCC[C@@H](C)Oc3ccc(NS(=O)(=O)c4ccc(OC)cc4)cc3C(=O)N([C@H](C)CO)C[C@@H]2C)cc1 returned YB-1 expression 0.329 and U2OS ROS induce 172.1*.
For CC1CCCCN1C(=O)c1cccs1 (stereo unspecified) the results were U2OS ROS induce -10.4.
C[C@@H]1CN([C@H](C)CO)C(=O)Cc2cc(NC(=O)CCN3CCOCC3)ccc2O[C@@H]1CN(C)C was read as YB-1 expression -0.212 and U2OS ROS induce 125.6*.
For C[C@H](CO)N1C[C@H](C)[C@H](CN(C)S(=O)(=O)c2ccc(Cl)cc2)Oc2ccc(NC(=O)C3CC3)cc2CC1=O the results were YB-1 expression -0.223 and U2OS ROS induce 123.0*.
Screening C[C@@H]1CCCCO[C@@H](CN(C)C(=O)Nc2ccccc2)[C@@H](C)CN([C@H](C)CO)C(=O)c2cc(NS(=O)(=O)c3ccccc3)ccc2O1 returned YB-1 expression -0.957 and U2OS ROS induce 2.4.
Screening CCCN(CCC)C(=O)CSc1nc2ccsc2c(=O)n1Cc1ccccc1Cl returned U2OS ROS induce 37.9.
Screening O=C(CCCn1c(=O)[nH]c2ccccc2c1=O)NCCc1ccccc1 returned U2OS ROS induce 1.5.
CCOc1cc(C(=S)N2CCCC2)ccc1OCc1ccccc1F was read as U2OS ROS induce 0.0.
Cc1ccccc1N1C(=O)NC(=O)/C(=C\c2cn(CC(=O)N3CCOCC3)c3ccccc23)C1=O was read as U2OS ROS induce 117.0*.
For COC(=O)/C=C/S(=O)(=O)c1ccc(NC(C)=O)cc1 the results were YB-1 expression -0.387 and U2OS ROS induce 121.0*.
`CCc1ccc(Sc2cc(C(=O)NC3CC3)c3ccccc3n2)cc1` gave U2OS ROS induce -1.2.
`COc1ccc2cc3c(NC(=O)Cc4cccc(C(F)(F)F)c4)n[nH]c3nc2c1` gave U2OS ROS induce 0.7.
`O=C1N(CCS(=O)(=O)c2ccccc2)Cc2ccccc2[C@@H]2OC(c3ccc(OCCCO)cc3)=N[C@]12CCS(=O)(=O)c1ccccc1` gave YB-1 expression 0.408 and U2OS ROS induce 95.6*.
For CCC(C)NC(=O)c1cnn2c(C(F)(F)F)cc(-c3ccccc3)nc12 (stereo unspecified) the results were U2OS ROS induce 128.6*.
For C[C@@H]1CN([C@@H](C)CO)C(=O)c2cc(NC(=O)Cc3ccccc3)ccc2O[C@@H]1CN(C)C(=O)Nc1ccc(C(F)(F)F)cc1 the results were YB-1 expression 0.342 and U2OS ROS induce 93.7*.
For COC(=O)c1ccccc1NC(=O)c1ccc2c(c1)sc1nc(-c3ccc(OC)cc3)cn12 the results were U2OS ROS induce -6.8.
For CCOc1ccc(S(=O)(=O)NCc2ccccc2)cc1-c1nc2c(C(C)(C)C)nn(C)c2c(=O)[nH]1 the results were YB-1 expression -0.451 and U2OS ROS induce 201.4*.
Screening O=C(NCCOc1ccccc1-c1ccccc1)c1cccc2ccccc12 returned U2OS ROS induce 13.1.
C=CCN(C(=O)CSc1nc2c(sc3ccccc32)c(=O)n1Cc1cccnc1)c1ccccc1 was read as U2OS ROS induce 154.1*.
C[C@H](CO)N1C[C@H](C)[C@H](CN(C)C(=O)Nc2ccc(C(F)(F)F)cc2)Oc2ccc(NC(=O)Nc3ccc(F)cc3)cc2C1=O was read as YB-1 expression 0.0124 and U2OS ROS induce 96.2*.
Screening C[C@@H]1CN([C@H](C)CO)C(=O)c2cc(NC(=O)C3CC3)ccc2O[C@@H]1CN(C)C(=O)Nc1ccc(C(F)(F)F)cc1 returned YB-1 expression 0.258 and U2OS ROS induce -6.8.
COc1ccc(NC(=O)N(C)C[C@@H]2Oc3c(NC(=O)C4CC4)cccc3C(=O)N([C@@H](C)CO)C[C@H]2C)cc1 was read as YB-1 expression 0.323 and U2OS ROS induce 86.9*.
Screening COc1ccc(Nc2nc(NCCN3CCOCC3)nc3c2cnn3C)cc1Cl returned U2OS ROS induce 18.2.
Cc1cccc(N2CCC(N=CN3CCOCC3)=N2)c1 was read as U2OS ROS induce -21.3.
`CC(C)(C)c1ccc(O)c(C(=O)Oc2ccccc2)c1` gave U2OS ROS induce 2.4.
`CC(C)(C)NC(=O)CCCN1C(=O)/C(=C/c2ccccc2)SC1=S` gave U2OS ROS induce 9.6.

Bioassay records as filed in PubChem.
